# Assay outcomes as filed in PubChem BioAssay.
# The list is not random: actives were taken first. Their share in the collection is about 2.8%.
# PG9 binder: binders of HIV-1 gp120 antibody PG9, primary screen, biochemical, TR-FRET; 360,000 compounds, 0.43% hits; inhibition, % at 6.7 µM; AID 624416, 2012; TR-FRET gp120-PG9 antibody binding; HIV-1 gp120 / PG9 antibody interaction; in the data active means inhibition above about 8.5%
# GASC-1 inh: inhibitors of GASC-1 histone demethylase, primary screen, biochemical, fluorescence, DELFIA europium; GST-JMJD2C(1-420) H3K9me3 demethylation; 330,000 compounds, 0.069% hits; Lysine-specific demethylase 4C (Homo sapiens), Q9H3R0; inhibition, % at 2.35 µM;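 active means more than half of a compound's replicate wells show inhibition beyond 50%, single wells judged on their own value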;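 further: signal counts dimethyl H3K9 product captured on neutravidin plate; 0% = median of DMSO wells and 100% = 0.3 times that DMSO median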
# proKLK7 act: proKLK7 zymogen activators, primary screen, biochemical, fluorescence intensity; Kallikrein-7 (Homo sapiens), P49862; purified proKLK7, EDANS-DABCYL substrate fluorescence; 100% is mature enzyme control, 0% vehicle; activation, % at 7 µM; 370,000 compounds, 0.9% hits;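 active means activation above the mean of all tested compounds plus 3 SD, computed per campaign excluding outliers beyond control limits, cut at about 13% in these data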
# PP1 counter: PP1-alpha phosphatase inhibitors, primary screen, counter-screen for PP5 inhibitor project, biochemical, fluorescence, OMFP substrate, single point; purified PP1alpha; inhibition, % at 6.7 µM; 320,000 compounds, 0.9% hits; AID 2235, 2010;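 active means inhibition above the mean inhibition of all tested compounds plus 3 SD, computed separately for each screening campaign, cut at about 15% in these data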
# PP5 primary: PP5 phosphatase inhibitors, primary screen, biochemical, fluorescence. Serine/threonine-protein phosphatase 5 (Homo sapiens), P53041. purified PP5c, OMFP substrate fluorescence. inhibition, % at 6.7 µM. 320,000 compounds, 0.18% hits;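 active means inhibition above the campaign's mean inhibition across all tested compounds plus 3 SD, cut at about 9.5% in these data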;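 further: 0% = DMSO only and 100% = 100 µM cantharidin control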
# Target sequence (P53041 whole entry, looked up): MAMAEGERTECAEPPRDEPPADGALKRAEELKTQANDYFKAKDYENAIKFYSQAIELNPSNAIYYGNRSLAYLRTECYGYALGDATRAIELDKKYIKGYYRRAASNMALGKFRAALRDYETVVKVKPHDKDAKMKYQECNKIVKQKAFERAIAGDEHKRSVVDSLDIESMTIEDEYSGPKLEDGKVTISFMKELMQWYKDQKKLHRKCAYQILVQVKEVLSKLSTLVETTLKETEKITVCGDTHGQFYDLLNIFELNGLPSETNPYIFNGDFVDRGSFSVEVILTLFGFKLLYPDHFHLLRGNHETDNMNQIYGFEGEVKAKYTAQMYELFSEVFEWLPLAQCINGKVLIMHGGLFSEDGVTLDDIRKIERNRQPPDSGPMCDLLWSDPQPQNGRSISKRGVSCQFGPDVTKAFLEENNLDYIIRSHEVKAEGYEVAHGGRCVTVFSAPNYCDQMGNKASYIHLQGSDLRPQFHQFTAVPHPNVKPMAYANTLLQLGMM
# NR1D1 modulator: modulators of Rev-erb alpha DNA binding, primary screen, biochemical, FITC-DNA, fluorescence polarization, uHTS; Rev-erbα–FITC-DNA binding, 90 min; activity, % at 10 µM; 370,000 compounds, 0.79% hits; AID 1259318, 2017;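 active means activity above about 14%, limit read from the data; passing the limit was not always enough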;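 further: 0% = DMSO wells with 35 nM protein and 100% = DMSO wells with 750 nM protein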
# PP1 confirm: PP1 phosphatase inhibitors, confirmation, biochemical, fluorescence, OMFP substrate, triplicate. shares compounds with PP1 counter. purified PP1alpha. inhibition, % at 6.7 µM. 1,900 compounds, 52% hits;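 active means mean PP1 inhibition above a set limit taken from the earlier primary screen, cut at about 15% in these data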
# PP5 counter: PP5 phosphatase inhibition by PP1 hits, confirmation, counter-screen for PP1 inhibitor project, biochemical, fluorescence, triplicate | shares compounds with PP1 counter | purified PP5c, OMFP fluorescence | inhibition, % at 6.7 µM | 1,900 compounds, 4% hits | AID 2360, 2010;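 active means mean PP5 inhibition over triplicate wells above about 9.5% taken from the earlier PP1 screen, limit read from the data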
# * = called active by the depositor; . = not tested or not shown.
SMILES,PG9 binder,GASC-1 inh,proKLK7 act,PP1 counter,PP5 primary,NR1D1 modulator,PP1 confirm,PP5 counter
CC1CCCCN1S(=O)(=O)c1ccc(C(=O)Nc2nnc(-c3ccccn3)o2)cc1 (stereo not drawn),-2,-10,1,23*,4,6,22*,1
Cc1ccc2nc(-c3cccnc3)c(Nc3ccccc3C)n2c1,1,10,0,-2,2,-3,.,.
O=C1CCCC2=C1C(c1ccc(O)c(O)c1)c1c(ccc3ncccc13)N2 (stereo not drawn),-1,-7,0,0,4,-28,.,.
CCOc1ccc(-n2c(O)c(/C=N/NC(=O)C3COc4ccccc4O3)c3ccccc3c2=O)cc1 (stereo not drawn),-3,10,-10,23*,1,2,28*,-6
C/C(=N/O)c1ccccn1,0,2,0,36*,6,-4,-1,-6
CCc1ccc(/C=C/C(=O)c2cc(Br)ccc(=O)c2O)cc1,-1,-6,0,12,5,-5,.,.
O=C(NN1C(=O)/C(=C/C=C/c2ccco2)SC1=S)c1ccccc1O,-3,2,0,33*,0,-36,14,-3
CC1CCCN(S(=O)(=O)c2ccc(C(=O)Nc3nnc(C4=COCCO4)o3)cc2)C1 (stereo not drawn),-3,-3,-1,19*,4,-3,1,-4
CC(OP(=O)(O)C(NC(=O)[C@H](Cc1ccc(O)cc1)NC(=O)OC(C)(C)C)C(C)C)C(=O)O (stereo partly drawn),.,.,.,.,.,2,.,.
CC(Oc1cccc(Cl)c1)C(=O)Nc1nc(-c2ccccn2)cs1 (stereo not drawn),0,-4,-2,30*,7,3,36*,2
COc1cccc(/C=N/Nc2nccnc2Cl)c1O,-4,-31,0,.,.,0,.,.
COc1ccc(N2C3=C(CC4=C2CCCC4=O)C(=O)CCC3)cc1,0,2,0,34*,0,-12,3,4
CC(=O)OCC(=O)[C@@]1(O)[C@H](C)CC2C3CCC4=CC(=O)C=C[C@]4(C)[C@@]3(F)[C@@H](O)C[C@@]21C (stereo partly drawn),.,.,.,.,.,4,.,.
CCNC(=O)CSC1=N/C(=C\c2ccc(O)c(OCC)c2)C(=O)N1c1ccc(OC(F)F)cc1,-4,-14,-1,18*,2,12,19*,-6
O=C(NCCc1ccccc1)/C(=C\c1ccc([N+](=O)[O-])cc1)NC(=O)c1ccc(Br)cc1,-3,-2,0,18*,1,-2,22*,-2
COc1ccc(NC(=O)CSc2nc(O)cc(=O)n2-c2ccccc2OC)cc1,.,-5,.,21*,0,-2,1,-3
Cc1ccc(NC(=O)OCCCN2C(=O)CCC23CCC(C)CC3)cc1 (stereo not drawn),.,.,0,.,.,2,.,.
Cc1csc2nc(O)c(C(=O)NCCCc3ccccc3)c(=O)n12,2,76,0,20*,1,3,13,-5
COc1ccc2c(c1)CN1CN(CC(C)C)S(=O)(=O)CC21 (stereo not drawn),.,.,0,.,.,-3,.,.
COC(=O)CCC(=O)OC1(C)C(=O)C2=CN(c3ccc(OC)cc3)C(c3ccc(OC)cc3)=CC2=C(Br)C1=O (stereo not drawn),.,12,.,20*,4,.,16*,20*
Nc1cc(=O)[nH]c(SCC(=O)N2N=C(c3ccc(Cl)cc3)CC2c2ccco2)n1 (stereo not drawn),-1,-3,0,20*,4,-1,10,-4
CCOC(=O)C1=C(C(=O)OCC)C2N(Cc3ccc(C#N)cc3)c3ccccc3[C@@]23C[C@@H](C(=O)OC)N(S(=O)(=O)c2ccc(C#N)cc2)C3=N1 (stereo partly drawn),-2,.,0,.,.,8,.,.
COc1cnc(-c2ccccn2)nc1Sc1ccccc1Cl,-1,-6,0,47*,6,-1,51*,6
O=C(Nc1nc2c(s1)CN(Cc1ccccc1)CC2)C1CCC1,-1,-19,0,0,1,-3,.,.
COC(=O)[C@]12C[C@H](CC(=O)N3CCOCC3)C(=O)N(Cc3cccc4ccccc34)C1=C[C@H](C1CCCC1)O[C@@H]2C,.,.,1,.,.,-1,.,.
SMILES,PG9 binder,GASC-1 inh,proKLK7 act,PP1 counter,PP5 primary,NR1D1 modulator,PP1 confirm,PP5 counter
CN(C)C(=O)N1CCN(C(=O)[C@H]2O[C@@H](n3ccc(N)nc3=O)[C@H](O)[C@@H]2O)CC1,-2,.,0,.,.,-3,.,.
CCc1cc2c(-c3ccccc3)cc(=O)oc2cc1OC(C)C(C)=O (stereo not drawn),-2,-13,-1,3,3,1,.,.
CC1CC1C(=O)N1CCC(Oc2cccnc2)CC1 (stereo not drawn),.,.,0,.,.,3,.,.
O=C(N/N=C/c1cccc([N+](=O)[O-])c1)c1cc(-c2ccc3c(c2)OCO3)n[nH]1,-2,-1,0,20*,0,-30,25*,-3
CCOC(=O)CCCNC(=O)OC1CC2CC1[C@H]1CCCCN1[C@H]2Cc1ccccc1 (stereo partly drawn),.,.,0,.,.,-2,.,.
CCCC(=O)NC(c1ccc(Cl)cc1)c1ccc2cccnc2c1O (stereo not drawn),-2,5,0,23*,4,-5,20*,-5
FC(F)(F)c1cc(CNC2CCC23CCC(c2ccccc2)CC3)ccc1Cl (stereo not drawn),.,.,.,.,.,-4,.,.
CCCCNc1ccc2c(c1)OC[C@H](Cc1ccccc1)NS2(=O)=O,0,.,0,.,.,2,.,.
CCOC(=O)c1sc(N2C(=O)C(O)=C(C(=O)c3ccc(C)o3)C2c2cccc([N+](=O)[O-])c2)nc1C (stereo not drawn),0,10,0,35*,3,1,21*,-2
CC(CC(c1ccccc1)c1ccccc1)NC(C)(C)C (stereo not drawn),.,.,.,.,.,-3,.,.
CC(=O)c1ccc(NC(=O)N[C@@H](CC(C)C)C(=O)O)cc1,-2,-12,1,18*,-3,-2,-4,-1
COc1cc(/C=C2/SC(=Nc3ccc(O)cc3)NC2=O)ccc1O,-5,-2,0,23*,1,6,24*,-1
